Source: PubChem BioAssay
This excerpt belongs to a sample that is enriched for hits.
Dicer inh = human Dicer pre-microRNA cleavage inhibition; z-score at 25 µM; Q9UPY3; AID 1347074; 47,000 tested, 6% active; cat-ELCCA pre-miR-21 Dicer processing, chemiluminescence; stronger effect = higher value; in the data active = z-score above about 3, passing the limit was not always enough;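 also: higher signal means more uncleaved substrate so more Dicer inhibition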
Numbers stand for hits; – = inactive.

SMILES	Dicer inh
CC(=O)Oc1ccc2oc3c(c2c1)C(=O)CCC3	4.8
Cc1ccc(N=Nc2c(C)[nH]n(-c3ccccc3)c2=O)c(C)c1	–
O=c1nc(N2CCOCC2)nc(Nc2ccccc2)[nH]1	8.3
Cc1ccc(-n2c(=O)[nH]c3c(oc4nc(-c5ccccc5)cc(-c5ccccc5)c43)c2=O)cc1	–
Cc1ccc(C(=O)O)cc1N1C(=O)CCC1=O	4.7
Cc1c(C)c(C)c(S(=O)(=O)Oc2c(Cl)cccc2Cl)c(C)c1C	6.9
Cc1ccc(CSC2=NCN(Cc3ccccc3)CN2)cc1	–
CC(C)c1ccc(N2CC(C(=O)O)CC2=O)cc1 (stereo not drawn)	–
CC(C)Sc1c(Cl)cccc1NC(=O)c1ccc(Cl)cc1	–
Cc1onc(-c2c(Cl)cccc2Cl)c1C(=O)Oc1cccc2cccnc12	–
CCOC(=O)c1c[nH]c2ccccc2c1=O	3
Cc1ccc(O)c(-c2ccnc3cc(-c4ccccc4)nn23)c1	–
CCNC(=S)N/N=C/c1cc(OC)c(OC)c(OC)c1	–
CCc1ccc(CC)c(S(=O)(=O)Nc2ccc3oc(=O)sc3c2)c1	7.8
Cc1ccc(O)c(C2=NN3C(C2)c2cc(Br)ccc2OC3c2ccncc2)c1 (stereo not drawn)	–
COc1c(Cl)cc(Cl)c(OC)c1C(=O)NCCCN(C)C	–
CC1=C(C(=O)OCCOC(C)C)C(c2cccc(Cl)c2)C2=C(CC(c3cccs3)CC2=O)N1 (stereo not drawn)	–
COc1ccccc1/C=C/c1nc2cc(Cl)ccc2c(=O)o1	–
COc1cccc(CC(=O)NNC(=O)NC(=O)c2ccccc2Cl)c1	–
COc1ccc(-c2noc(CSc3nc4ccccc4[nH]3)n2)cc1OC	3.2
O=[N+]([O-])c1cc(C2SCCS2)ccc1SC1CCCCC1	–
O=C(O)c1ccc(-c2nnn(Cc3ccc(F)cc3)n2)cc1	–
CCSc1nnc2c(n1)OC(c1ccc(N(C)C)cc1)Nc1ccccc1-2 (stereo not drawn)	–
Cc1cc(Oc2ccc(C(F)(F)F)cc2NS(C)(=O)=O)cc(C)c1Cl	–
Cc1[nH]c2ccccc2c1C(=O)CN1CCOCC1	–
SMILES	Dicer inh
CS/C(=C\C(=O)c1cccs1)NCc1ccccc1	–
S=C(Nc1cc(-c2cccs2)[nH]n1)Nc1ccccc1Cl	–
O=C(CN1C2=NCCN2c2ccccc21)c1ccccc1	–
COc1ccc(OC(=O)c2c(C)nn(-c3ccccc3)c2C)cc1	–
COc1ccc(C(=O)c2ccccc2O)c(O)c1	–
C=C1c2cccc(O)c2C(O)=C2C(=O)[C@]3(O)C(O)=C(C(N)=O)C(=O)[C@@H](N(C)C)[C@@H]3[C@@H](O)[C@H]12	23
Cc1ccc(NC(=O)CCS(=O)(=O)Cc2ccccc2)c(Br)c1	4.5
Cc1ccc2nc3c(c(C(=O)O)c2c1)CCCC3	–
CN(C)c1ccc(NC(=O)c2cccs2)cc1	3.25
CSc1cc(C(F)(F)F)c(C(=O)Nc2ccc(Cl)cc2)cn1	–
CC1=C(C(N)=O)C(c2ccc(Cl)cc2)n2nc(-c3ccc(N(C)C)cc3)nc2N1 (stereo not drawn)	–
N=C(N)SCc1c(F)cccc1Cl	–
Cc1nc(C)c(-c2csc(Nc3ccc(O)cc3)n2)s1	6.1
N[C@@H](Cc1ccccc1)c1nnc(SCc2ccc(Cl)cc2)o1	–
COc1ccc(OC)c(C2Oc3c(OC)cccc3C3CC(c4ccccc4O)=NN32)c1 (stereo not drawn)	–
CCCNC(=O)Cn1cnc2c1c(=O)n(C)c(=O)n2C	–
CC(C)(C)c1ccc(NC(=O)NC2Cc3ccccc3C2)cc1	–
O=c1oc(-c2ccco2)nc2cc(Cl)ccc12	–
Cc1n[nH]c(C)c1Sc1nnc(C(F)(F)F)n1C	–
CC1=CC(c2ccc(Cl)cc2)n2nc(NC(=O)c3ccco3)nc2N1 (stereo not drawn)	9.8
Cc1ccc(/C=N/N2C(=O)/C(=C/c3ccccc3Cl)N=C2c2ccccc2)o1	–
Cc1csc2sc(-c3ccnc(SCc4ccccc4)n3)c(C)c12	–
CCOC(=O)Nc1c(N)n(C)c(=O)n(C)c1=O	–
CCOc1c(Nc2ccccc2O)c(=O)c1=O	4.1
COC(=O)c1ccc(N2CCc3cc4ccc(C)cc4nc32)cc1	3
SMILES	Dicer inh
COc1ccc(-c2cc3nccc(-c4cc(Cl)ccc4O)n3n2)cc1	–
COc1ccccc1Nc1n[nH]c(C)c1[N+](=O)[O-]	–
COc1ccc(COC(=O)C2=C(C)NC3=C(C(=O)CC(C)(C)C3)C2c2cccs2)cc1 (stereo not drawn)	–
Cc1ccc(C(=O)CC(=O)c2ccc(Cl)cc2)c(O)c1	4.4
CC(C)(C)c1ccc(Oc2coc3cc(O)ccc3c2=O)cc1	–
Cc1nc(Cc2c(Cl)cccc2Cl)[nH]c(=O)c1Cl	–
COC(=O)C1=C(C)NC2=C(C(=O)CC(c3ccccc3OC)C2)C1c1ccc(C(=O)OC)cc1 (stereo not drawn)	–
Cc1ccn2cc(-c3ccccc3)nc2c1	–
Cc1cc(NC(=O)N(C)C)nn1-c1ccccc1	–
Cc1noc(C)c1NC(=O)NC1CCCc2ccccc21 (stereo not drawn)	–
CCCCN(c1nc(C)cc(OC)n1)S(=O)(=O)c1ccc(C)cc1	–
COC(=O)/C(C#N)=C/c1ccc(Cl)cc1	–
CN(C)c1ccc(Nc2nc(-c3cccs3)cs2)cc1	–
O=C(Oc1ccc2c(c1)oc(=O)c1ccccc12)c1ccccc1Cl	–
O=C(O)c1c(N2CCCCC2)ccc([N+](=O)[O-])c1N1CCCCC1	–
S=c1[nH]nc(Cc2ccccc2)n1-c1ccc(Cl)cc1	–
CCCCN1Cc2c(n(Cc3ccccc3)c3cc(-c4ccccc4)nn3c2=O)C1=O	–
O=C(Nc1cc(Cl)ccc1O)c1cccs1	–
O=C(OCc1ccc(Cl)cc1)c1cnc(NNC(=O)C(F)(F)F)nc1C(F)(F)F	3.4
COc1ccccc1Nc1nc(-c2c(C)nc3cc(C)ccn23)cs1	4.56
Cc1ccc(C)c(Oc2coc3cc(OCC(=O)OCC(C)C)ccc3c2=O)c1	–
CC(NC(=O)OC(C)(C)C)C(=O)NCc1ccccc1 (stereo not drawn)	–
COc1cccc(C(Nc2ccccn2)c2ccc3ccc(C)nc3c2O)c1OC (stereo not drawn)	–
O=C(C1=NNCC1c1ccccc1)c1ccc2c(ccc3ccccc32)c1 (stereo not drawn)	–
COc1cc(C2c3c(oc4cc(C)c(C)cc4c3=O)C(=O)N2CCCN(C)C)ccc1OCC(C)C (stereo not drawn)	–
CCCCCCOc1ccc(NS(=O)(=O)c2ccc(F)cc2)cc1	–
S=C(NCc1ccccc1Cl)Nc1cc(Cl)c(Cl)cc1Cl	–
Nc1ccc(CCc2nc3ccc(N)cc3[nH]2)cc1	–
CCN(CC)Cc1c(O)ccc2c(=O)c(Oc3ccccc3Cl)c(C(F)(F)F)oc12	–
CC(C)COC(=O)Cn1nnc2sc3c(c2c1=O)CCC(C)C3 (stereo not drawn)	–
